In all, about 33,000 sequences were measured (“e-score”: median about -0.038, highest 2% from about 0.33 on). This excerpt belongs to a sample that is enriched for the highest values.
These sequences were tested against T1, GST-Rok-C97-191 (Bacillus subtilis subsp. subtilis str. …, UniProt O34857 97-191) (assay: protein binding microarray; Rok is a gene silencer of Bacillus subtilis; high values mean tight binding). Settings: protein: recombinant; tags: GST (pTH5325, pDEST15-Magic modified); dsDNA, one strand shown.
T1 sequence: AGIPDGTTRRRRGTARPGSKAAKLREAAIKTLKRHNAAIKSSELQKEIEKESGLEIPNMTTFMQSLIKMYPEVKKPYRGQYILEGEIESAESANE
Procedure, shortened: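 Every oligonucleotide joins a 25-mer constant primer to a 35-mer variable part drawn from a de Bruijn sequence of order 10, so each non-palindromic 8-mer appears at least 32 times and each palindromic 8-mer 16 times. The preference for every 8-mer is reported as a unitless, rank-based enrichment score (E-score). This score spans 0.5 for the most favored 8-mer to −0.5 for the most disfavored.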

Sequence | binding signal
GTAGTAGA | 0.368 E-score
AGATAGTA | 0.376 E-score
ACTCAAGA | -0.0762 E-score
GGGTAGAA | 0.384 E-score
ATTTTGAC | 0.235 E-score
AACGGGCT | -0.138 E-score
CACAAATA | 0.243 E-score
AATTGTAC | 0.211 E-score
CCTACATC | 0.187 E-score
ATTTTGTA | 0.228 E-score
ATATTTAC | 0.375 E-score
CGTACAAA | 0.236 E-score
CGCTAGAC | 0.00486 E-score
ACTAATTA | 0.444 E-score
AGATTAGC | 0.212 E-score
AGTAGCTG | 0.233 E-score
AGGACTAG | -0.0267 E-score
AAGTACTA | 0.385 E-score
AAAACTAA | 0.255 E-score
TATTTAAA | 0.186 E-score
ATATATAG | 0.379 E-score
AAAATCTC | 0.242 E-score

Sequence | binding signal
ATTCTACC | 0.467 E-score
TTGCCAAA | 0.142 E-score
GCCTACTA | 0.229 E-score
AGACAATA | 0.0922 E-score
AATAGCTG | 0.186 E-score
CCAATTAG | -0.111 E-score
GTTCAGCA | 0.0486 E-score
CATAGCTC | 0.00142 E-score
ATTGATAA | 0.243 E-score
CATGTCAA | -0.0291 E-score
ATAATTTG | 0.344 E-score
GGCTACTA | 0.0153 E-score
TACTAGGA | 0.115 E-score
AGAATTAC | 0.217 E-score
GACAGCGA | -0.193 E-score
GTACTTTA | 0.344 E-score
ACTACTGC | 0.113 E-score
AGTTGAAC | -0.0218 E-score
ACAATGGA | -0.0232 E-score
GACCGCTA | 0.0642 E-score
CTAAAAAA | 0.168 E-score
AAGCGAGT | -0.052 E-score

Sequence | binding signal
TAGTCACA | 0.123 E-score
AAGTGTCG | 0.0859 E-score
AGGTAGAT | 0.36 E-score
CTATATGA | 0.0756 E-score
CTATGTTA | 0.256 E-score
CGTTGGAG | -0.19 E-score
CCTGTCAG | -0.131 E-score
ATGATATG | 0.226 E-score
TATACATA | 0.401 E-score
CCTATTAC | 0.247 E-score
ATTGATAC | 0.22 E-score
CATCGGAC | 0.0521 E-score
AGCTACAA | 0.209 E-score
ACATACGC | -0.0272 E-score
GAATAGCC | -0.126 E-score
GATAGCGC | 0.191 E-score
AAATACGA | 0.0254 E-score
AAGATAAA | 0.314 E-score
AGTACAAT | 0.269 E-score
CGTAGAAC | 0.207 E-score
AGAGCCAG | -0.194 E-score
AAATTTCT | 0.203 E-score

Sequence | binding signal
CAAATATA | 0.346 E-score
GTAGTGTA | 0.118 E-score
CACTATAA | 0.155 E-score
AGAATATA | 0.231 E-score
AATGTACC | 0.373 E-score
AAATTTAC | 0.38 E-score
AGATACCG | 0.171 E-score
CGCTTCAC | -0.177 E-score
CAAGTAGA | 0.303 E-score
ACGTCGAT | 0.108 E-score
CTGACGAA | -0.0673 E-score
AGACTACC | 0.268 E-score
CATAATAG | 0.136 E-score
CATATTTA | 0.282 E-score
CTGGAGGA | -0.0909 E-score
ATTTTTAC | 0.328 E-score
ACCAGACG | -0.153 E-score
CCGTTCTA | 0.108 E-score
ACGGACCA | -0.109 E-score
ATTTACTA | 0.439 E-score
ATAAATAG | 0.252 E-score
ATATAGAC | -0.00572 E-score

Sequence | binding signal
GCTCGACA | -0.145 E-score
ATATAGTA | 0.438 E-score
CTCCATAA | -0.175 E-score
ATACTACG | 0.273 E-score
CCTATATA | 0.283 E-score
CGAATATA | 0.245 E-score
AAGTAGTG | 0.211 E-score
ACAAGGAG | -0.167 E-score
GAGCTCGA | 0.0407 E-score
TAGTATAA | 0.413 E-score
GTCAGAAA | 0.0136 E-score
CCAGGTCA | -0.0861 E-score
ATAAACTG | 0.199 E-score
AGTCGAGC | -0.0631 E-score
CTTATTAA | 0.117 E-score
CGCCGTTC | -0.164 E-score
GGTTCAAC | -0.0853 E-score
AGGTCACA | -0.186 E-score
AATTAGTG | 0.28 E-score
GTGCTAGA | 0.197 E-score
CTATGAGC | -0.0781 E-score
CTACTAGC | 0.256 E-score
